HCMV antiviral – blocks human cytomegalovirus replication; HFF cells, HCMV-luciferase reporter, 72 h; stronger effect = lower value; hit rate 4.5% among 410,000; activity change, negative = inhibition, % at 57.5 µM; in the data active = activity change below about -60%; inconclusive = no clear call, values can overlap the other calls; inactive = above about -39%
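Screen run at 2 compound doses on HFFs infected with reporter HCMV, MOI 1 PFU/cell. Luciferase activity from cell lysates at 72 h post infection gave inhibition relative to buffer-only and Salinomycin wells.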
Pf growth 96h – P. falciparum growth inhibition at 96 hour, primary screen for plastid delayed-death inhibitors. Potency, µM (doses to about 28.7 µM), inactives show at the highest dose activity change, negative = inhibition, usual class: inhibitors. hit rate 6.9% among 320,000. P. falciparum luciferase reporter growth, 96 h; also: potency is read from the fitted curve at half-maximal effect
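Luminescence readout: decreased luciferase signal marks inhibited growth of reporter-expressing P. falciparum in infected red cells (2% hematocrit, 0.05% parasitemia final), exposed to compound two generations (96 h, 37 C, 5% CO2).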
Sm TGR block – S. mansoni TGR enzyme inhibition | hit rate 3% among 360,000 | AID 485364 | purified TGR, DTNB reduction, TNB absorbance 405 nm | Potency, µM (series often up to 114 µM), inactives show at the highest dose activity change, negative = inhibition, most hits filed as inhibitors; also: potency is read from the fitted curve at half-maximal effect; nearly all actives have a fitted effect of over 60% in size
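First, TGR (20 nM dispensed) and NADPH were mixed with compound. Second, a 15 min room-temperature incubation followed. Third, further NADPH and then DTNB were added to start the reaction. Finally, TNB absorbance was monitored kinetically.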
Pf growth 48h – P. falciparum growth inhibition at 48 hours (one generation); hit rate 5.9% among 310,000; P. falciparum luciferase growth in erythrocytes, 48 h; Potency, µM (top dose mostly 28.7 µM), without a hit: at the highest dose activity change, negative = inhibition, usual class: inhibitors; also: potency is read from the fitted curve at half-maximal effect
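First compound was added to culture medium, then infected red cells at 0.1% parasitemia and 2% hematocrit (final). After incubation at 37 C under 5% CO2, luciferase detection reagent was dispensed and light output recorded.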
FBPA Giardia inh – Giardia lamblia aldolase inhibition; purified Giardia FBPA; hit rate 0.71% among 290,000; Potency, µM (top dose mostly 59.6 µM), for inactives: at the highest dose activity, negative = inhibition, most hits filed as inhibitors; also: potency is read from the fitted curve at half-maximal effect; nearly all actives have a fitted effect of over 55% in size
Target sequence (A8B2U2 whole entry, looked up): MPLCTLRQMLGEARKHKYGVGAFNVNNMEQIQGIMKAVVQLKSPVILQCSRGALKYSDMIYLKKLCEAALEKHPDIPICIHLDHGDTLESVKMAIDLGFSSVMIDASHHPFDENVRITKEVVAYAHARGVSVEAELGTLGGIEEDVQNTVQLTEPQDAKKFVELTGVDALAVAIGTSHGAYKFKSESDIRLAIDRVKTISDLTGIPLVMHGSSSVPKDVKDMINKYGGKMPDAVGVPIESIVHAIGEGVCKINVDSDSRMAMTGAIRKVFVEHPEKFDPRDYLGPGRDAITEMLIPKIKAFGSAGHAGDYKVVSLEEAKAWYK
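40 nM FBPA preincubated 10 min at RT with compound (up to 57.5 uM final), then substrate plus GAPDH/TPI/NAD/arsenate coupling and diaphorase/resazurin added. Fluorescence read after 20 min at RT, 525/598 nm.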
* marks the source's active call; other numbers are inactive results; ? = inconclusive; . = no result given; [ ] = remark or other dose. This is a sample that favours compounds with a hit; in the whole collection about 14% have one here. Unless noted, calls follow the shape of the dose curve; as a rule, active = well fitted curve in the direction sought with a large enough effect; inconclusive = small, poorly fitted or top-dose-only effect, or another doubt; inactive = no such curve, though single readings can be large; an effect the other way counts as inactive or inconclusive. % is scaled to controls: 0 for no effect and ±100 for the full control effect.

SMILES | HCMV antiviral | Pf growth 96h | Sm TGR block | Pf growth 48h | FBPA Giardia inh
COc1nc(NCC(C)C)nc(Oc2ccc(OCc3ccccc3)nn2)n1 | 2.2 | 2.6% | 0.1% | 0.37µM* | 1.9%
Cc1cc(NS(=O)(=O)c2ccc(NC(=O)/C=C/c3ccco3)cc2)nc(C)n1 | 2.1 | ? | 3.98µM* | -8.9% | 23.5%
CC(=O)Nc1ccc(S(=O)(=O)N2C(C)CCCC2C)cc1 (stereo not drawn) | 22.4 | -24.6% | -16.3% | 5.1% | -0.2%
CCC(C)c1ccccc1NC(=O)CN1CCN(C/C=C/c2ccccc2)CC1 (stereo not drawn) | 19.8 | 13.1µM* | -3.5% | ? | 4.4%
CN(C)c1ccc(/C=N/NC(=O)C(O)(c2ccccc2)c2ccccc2)o1 | -10.5 | -3.9% | 10µM* | ? | -28.6%
COc1ccc(CN(C(=O)Cn2nnc3ccccc32)C(C(=O)NC(C)(C)C)c2ccco2)cc1 (stereo not drawn) | 22.1 | 4.65µM* | -3.1% | -10.8% | 1.3%
Cn1c(SCc2ccc(F)cc2)nc2ccc(C(=O)NCc3ccc(F)cc3)cc21 | -68.6* | . | 5.7% | . | .
COc1cc(/C=N/NC(=O)c2nnn(-c3nonc3N)c2C(C)C)ccc1OCc1ccccc1 | -29.5 | 9.28µM* | 6.4% | ? | .
OC(c1ccccc1)c1nc(-c2ccc(Cl)cc2)cs1 (stereo not drawn) | 6.4 | . | . | . | .
CCCCOc1ccc(-c2nn(-c3ccccc3)cc2C2NC(=O)NC(C)=C2C(=O)OC)cc1 (stereo not drawn) | -14.5 | . | -2.2% | . | .
COCCN(C(=O)COC(=O)c1cc2c(s1)CCC2)c1c(N)n(Cc2ccccc2)c(=O)[nH]c1=O | -20.2 | ? | -13.6% | ? | .
CC(CCc1ccccc1)NC(=O)c1ccc(Br)cc1 (stereo not drawn) | 21.9 | ? | 2.0% | 60.8% | 12.6%
CC(=O)c1c(C)[nH]c(C(=O)Nc2cccc(S(=O)(=O)N(C)C)c2)c1C | 337.7 | 38.1% | -3.5% | 37.4% | -6.1%
CC(C)NC(=O)COC(=O)/C=C/c1ccco1 | 2.4 | 5.4% | 50.1µM* | 10.9% | 3.6%
O=C(NCCN1CCCCC1)Nc1cccc(Cl)c1Cl | 24.7 | 13.1µM* | 4.5% | 31.0% | 4.6%
CCOc1cccc(C(=O)Nc2ccccc2N2CCN(C(=O)C(C)C)CC2)c1 | ? | 13.1µM* | 1.1% | 9.28µM* | 6.9%
CCCCOC(=O)c1nc[nH]c1C(=O)OCCCC | -28.2 | 10.2% | . | 0.7% | -4.5%
O=C(NCCSc1ccccc1)c1ccc(Br)cc1 | 5.2 | ? | -1.3% | 221.5% | -4.5%
Cc1cccc(Nc2sc(C(=O)c3ccc(Cl)cc3)c(N)c2C(N)=O)c1 | 17.2 | . | -11.5% | . | .
CCOc1ccc(NC(=O)C2Cc3ccccc3N2C(=O)c2ccccc2)cc1 (stereo not drawn) | -4.6 | . | 50.1µM* | . | .
Cc1ccc(-c2noc(C3CC(=O)N(c4ccc5c(c4)OCCO5)C3)n2)cc1 (stereo not drawn) | 16.1 | . | 6.0% | . | .
CCN1CCc2c(sc(NC(=O)c3ccc(S(=O)(=O)N(C)CC4CCCO4)cc3)c2C(N)=O)C1 (stereo not drawn) | -2.0 | 10.4µM* | 5.8% | ? | .
CC(C)c1cc(CNC(=O)CC2C(=O)NCCN2CC2CCCCC2)on1 (stereo not drawn) | -4.6 | ? | 50.1µM* | -17.8% | -12.4%
O=C(Nc1ccn(Cc2c(F)c(F)cc(F)c2F)n1)c1ccc(COc2cc(Cl)ccc2Cl)o1 | 27.2 | . | -19.4% | ? | 0.1%
Cc1cccnc1C(NC(=O)C1CCN(Cc2ccc(Cl)cc2)CC1)c1ccc(F)cc1 (stereo not drawn) | 13.7 | . | . | . | .
SMILES | HCMV antiviral | Pf growth 96h | Sm TGR block | Pf growth 48h | FBPA Giardia inh
O=c1cc(-c2ccccc2)cc(-c2ccccc2)n1CCCO | -22.0 | ? | -16.8% | 9.28µM* | .
O=CN1CCN(C(C(=O)NC2CCCCC2)c2cc3c(cc2[N+](=O)[O-])OCO3)CC1 (stereo not drawn) | -18.1 | 35.5%[1.15 µM] | 0.4% | -3.6% | -23.4%
O=C(COC(=O)Cc1ccc(Cl)cc1)Nc1c(F)cccc1F | -31.4 | 5.4% | -2.8% | 0.6% | 0.6%
CC(NC(=O)c1ccco1)C(=O)N1CCN(c2ccccc2)CC1 (stereo not drawn) | . | 18.4% | -21.7% | -6.7% | .
COc1ccc(NC(=O)COC(=O)CCc2ccccc2)c(OC)c1 | -17.7 | 26.9% | 0.8% | ? | 5.8%
COc1ccc(Cl)cc1S(=O)(=O)NCc1ccncc1 | -11.4 | 4.7% | -1.9% | -4.3% | -3.8%
O=C1N/C(=N/N=C/c2ccco2)SC1Cc1ccccc1 (stereo not drawn) | -22.3 | 0.0% | -22.0% | ? | -0.5%
CCN1CCN(c2nc3c(C)cccn3c(=O)c2/C=C(\C#N)C(=O)NC)CC1 | -72.4* | -4.5% | 4.6% | 2.5% | -1.5%
O=S(=O)(c1cc(Cl)ccc1Cl)N1CCN(Cc2ccc3c(c2)OCO3)CC1 | 6.9 | 10.4µM* | 5.8% | . | 3.5%
COc1ccc(Cl)cc1C(=O)Nc1ccccc1N1CCN(C(=O)C(C)C)CC1 | -5.3 | 5.22µM* | -15.9% | 5.86µM* | -7.5%
CCc1ccc(N(C)S(=O)(=O)c2ccc3[nH]cc(C(=O)NCC4CCCO4)c(=O)c3c2)cc1 (stereo not drawn) | -30.5 | . | -4.6% | . | .
COc1cccc(CNC(=O)Cn2c(=O)oc3cc(S(=O)(=O)N4CCCC4)ccc32)c1 | 7.6 | . | -9.3% | . | .
Cc1ccc(NC(=O)N(Cc2cccs2)Cc2cc3cc4c(cc3[nH]c2=O)OCO4)cc1 | 17.8 | ? | -2.1% | ? | -1.6%
COc1ccc(/C=C(/C(=O)c2cccs2)N2C=CC=CC2=C(C#N)C#N)cc1 | -60.1* | 56.7% | 0.282µM* | 68.2% | -4.3%
COc1ccc(-c2nn(CCC#N)cc2C(=O)Nc2cccc(C(=O)O)c2)cc1[N+](=O)[O-] | 2.1 | -2.9% | -20.8% | 3.9% | -11.5%
N=c1oc2ccc(Br)cc2cc1C(=O)NCc1ccc(F)cc1 | -36.4 | 2.62µM* | -16.6% | -1.6% | .
CCOc1ccc(Nc2cc(C)nc3c(C)cccc23)cc1 | -76.3* | -21.5% | 0.6% | ? | 4.4%
Cc1ccc(S(=O)(=O)N2CCC([C@H](C#N)c3ccccc3)CC2)cc1 | -12.4 | . | . | . | .
CCCN(CCC)C(=O)CC(c1ccc(F)cc1)c1ccco1 (stereo not drawn) | 4.8 | -15.1% | 11.2µM* | . | -0.3%
Cc1ccccc1CN1CCN(c2ccc(S(=O)(=O)N3CCCC3)cn2)CC1 | -63.7* | ? | 0.4% | ? | .
COC(=O)c1c(-c2ccc(F)cc2)noc1N | -22.8 | 4.65µM* | 7.2% | 24.7% | 0.5%
COc1ccc(S(=O)(=O)N2CCC(N3CCN(Cc4ccccc4)C(=O)C3=O)CC2)cc1 | -6.0 | . | -2.2% | . | .
CCOC(=O)CC(=O)CSc1ccc2nnc(-c3cccc(F)c3)n2n1 | -23.8 | 6.9% | -5.7% | 7.38µM* | 9.2%

Screens deposited in PubChem BioAssay by National Center for Advancing Translational Sciences (NCATS).
